E coli growth-1: inhibitors of Escherichia coli growth; OD600, 23 h; hits give low values; OD600 absorbance (concentration not given with the values); 0.21% of 330,000 active; AID 1053175;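 active means OD600 absorbance below the run mean of sample wells minus 3.6 SD, in any replicate, cut at about 0.56 in these data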
Tat transport: blocks Tat-dependent protein export in E. coli; 0.036% of 340,000 active; AID 488895; E. coli MC4100 TorA-mCherry Tat export, fluorescence; inhibition, % at 10 µM;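 active means mean replicate inhibition at least 50% and at least half of replicates individually reaching 50%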;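 further: exported cargo escapes ClpAP degradation while cytoplasmic cargo is degraded and loses fluorescence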
AddAB inh: less growth of phage-infected E. coli with AddAB; E. coli expressing H. pylori AddAB, absorbance growth; inhibition, % at 11.9 µM; 0.29% of 330,000 active; in the data active means inhibition above about 12%
E coli growth-2: bacterial growth inhibition, counter-screen for AddAB inhibitors; 0.27% of 330,000 active; E. coli V3065 growth, OD600 absorbance, 18 h; inhibition, % at 11.9 µM;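 active means inhibition above the campaign's mean inhibition across all tested compounds plus 3 SD, cut at about 9.9% in these data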;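 further: uninfected addAB+ strain grown without phage in ampicillin broth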
phage Ecoli inh: E. coli growth loss with phage present | growth absorbance | inhibition, % at 11.9 µM | 0.26% of 360,000 active; in the data active means inhibition above about 11%
Of the large screens only hits and unclear results are named; the others gave an inactive call. Hits are enriched below; roughly 0.5% of the tested compounds scored in any of these assays.

O=C(O)CC(Cc1ccc(Cl)cc1)C(=O)Nc1ccc([N+](=O)[O-])cc1 (stereo unspecified)	none
Nc1ncc(N=Nc2cc(C(=O)O)ccc2Cl)s1	E coli growth-2 11
Cc1cc(Cl)ccc1NC(=S)NCCC(c1ccccc1)c1ccccc1	E coli growth-2 13
CCN1CCN(C(=O)NC(C(=O)NC2C(=O)N3C(C(=O)O)=C(CSc4nnnn4C)CSC23)c2ccc(O)cc2)C(=O)C1=O (stereo unspecified)	E coli growth-1 0.061 (no result: Tat transport, AddAB inh, E coli growth-2, phage Ecoli inh)
COc1ccccc1C(NC(C)=O)c1cc(Cl)c2cccnc2c1O (stereo unspecified)	none
CCCCCCOC(=O)C[N+](C)(C)CCOC1CC2CCC1(C)C2(C)C (stereo unspecified)	none
COc1ccc(C(=O)NNC(=S)NC(=O)/C=C/c2cccs2)cc1	none
CCc1ccc(Nc2c([N+](=O)[O-])c(=O)oc3ccccc23)cc1	none
Cc1cc(=O)[nH]c(NN=Cc2ccc3c(c2)OCCO3)n1	none (no result: Tat transport, AddAB inh, E coli growth-2, phage Ecoli inh)
O=C(Nc1cccs1)Nc1ccc(Br)cc1F	E coli growth-1 0.49
COC(=O)c1ccc(C=NOCC(=O)Nc2cc(F)ccc2F)cc1	E coli growth-1 0.53 (no result: Tat transport, AddAB inh, E coli growth-2, phage Ecoli inh)
O=[N+]([O-])c1cc(C(F)(F)F)ccc1NCCNC(=S)Nc1ccc(Cl)cc1	E coli growth-2 10
OC(CNCC(c1ccc(Cl)cc1Cl)c1c[nH]c2ccccc12)c1ccccc1 (stereo unspecified)	E coli growth-1 0.45
Cc1cc(C)n(CC(=O)NC2C(=O)N3C(C(=O)O)=C(CSc4nnc(C)s4)CSC23)n1 (stereo unspecified)	E coli growth-1 0.19
COc1ccc2[nH]c(C)c(CCN3C(=O)OC(C)(C)C3(C)O)c2c1 (stereo unspecified)	E coli growth-1 0.63
CCCOc1ccc(C(=O)NNC(=S)NC(=O)c2ccco2)cc1	none
C=CCCC(Cc1ccc(F)cc1)C(=O)OCC(Cc1c[nH]c2ccccc12)NC(=O)C(CC=C)CC(=O)N(CCO)Cc1ccccc1 (stereo unspecified)	none (no result: Tat transport, AddAB inh, E coli growth-2, phage Ecoli inh)
CN1/C(=C/c2cc[n+](C)c3ccccc23)C=Cc2ccccc21	E coli growth-1 0.34 (no result: AddAB inh, E coli growth-2, phage Ecoli inh)
Cc1cnc(CNC(=O)c2ccc3oc(C(C)C)nc3c2)[nH]1	none
CCCCN(C)CCn1c(=S)[nH]c2ncccc2c1=O	Tat transport 51
NCC12CC3CC(C1)CC(c1ccc(Cl)cc1)(C3)C2	E coli growth-1 0.51
Nc1nnc(CC(=O)NN=Cc2ccccc2OCc2ccc(F)cc2)s1	none (no result: Tat transport, AddAB inh, E coli growth-2, phage Ecoli inh)
Cc1ccc(C(=O)NN=Cc2cc(Br)c(Br)o2)cn1	none (no result: Tat transport, AddAB inh, E coli growth-2, phage Ecoli inh)
CCn1cc(C(=O)NCc2ccccc2OC)c(=O)c2ccc(C)nc21	none (no result: Tat transport, phage Ecoli inh)
CCc1ncc(C)nc1CC	Tat transport 55
Cc1ccc(Cl)cc1N1CCN(C(=O)C(=O)N2CCCCC2)CC1	none
COc1ccc(N2C(=O)C3CCCN3C2c2cccc(Br)c2)cc1 (stereo unspecified)	none
c1ccc2c(c1)CCC2=NNc1nc2ccccc2[nH]1	E coli growth-1 0.46 (no result: Tat transport, AddAB inh, E coli growth-2, phage Ecoli inh)
CCN1/C(=C/c2ccc3cc(C)ccc3[n+]2CC)Sc2cc(C)ccc21	E coli growth-1 0.35 (no result: AddAB inh, E coli growth-2)
N#CC(C#N)=NNc1ccc([N+](=O)[O-])cc1	E coli growth-1 0.33
CC(C(=O)NC1C(=O)N2C(C(=O)O)=C(CSc3nnnn3C)CSC12)n1cc(Br)cn1 (stereo unspecified)	E coli growth-1 0.51
C=CCN1c2ccccc2[C@]23CC(C(=O)OC)N(C(=O)c4cccs4)C2=NC(C(=O)OC)=C(C(=O)OC)C13 (stereo partly specified)	none (no result: Tat transport, AddAB inh, E coli growth-2, phage Ecoli inh)
COc1cc(-c2cc(=O)c3c(O)c(OC)c(OC)c(O)c3o2)ccc1O	none
Cc1cccc(CN2C[C@]34CCC(CC3S2(=O)=O)O4)c1 (stereo partly specified)	none (no result: Tat transport, AddAB inh, E coli growth-2, phage Ecoli inh)
Cc1nn(C(C)C(=O)NC2C(=O)N3C(C(=O)O)=C(CSc4nnnn4C)CSC23)cc1Cl (stereo unspecified)	E coli growth-1 0.43
Cc1nn(CC(=O)NC2C(=O)N3C(C(=O)O)=C(CSc4nnnn4C)CSC23)cc1Br (stereo unspecified)	E coli growth-1 0.46
Cc1cc(C)n(CCC(=O)NN=Cc2ccc(Cl)c([N+](=O)[O-])c2)n1	none (no result: Tat transport, AddAB inh, E coli growth-2, phage Ecoli inh)
Cc1nnc(SCC2=C(C(=O)O)N3C(=O)C(NC(=O)Cc4ccccc4)C3SC2)s1 (stereo unspecified)	none
CCn1cc(C(=O)OCc2ccccc2)c(=O)c2ccc(C)nc21	none
O=C(NN=Cc1ccccc1)c1sccc1-n1cccc1	none (no result: Tat transport, AddAB inh, E coli growth-2, phage Ecoli inh)
Cc1nnc(SCC2=C(C(=O)O)N3C(=O)C(NC(=O)c4cccc(F)c4F)C3SC2)s1 (stereo unspecified)	none
CN1CCN(C2=Cc3cc(Cl)ccc3Sc3cc(F)ccc32)CC1	E coli growth-1 0.36
CC(C(=O)NC1C(=O)N2C(C(=O)O)=C(CSc3nnnn3C)CSC12)n1cc(Cl)cn1 (stereo unspecified)	E coli growth-1 0.5
CCn1cc(C(=O)NN)c(=O)c2cc(F)c(N3CCCCC3)cc21	none (no result: AddAB inh, E coli growth-2)
Cc1c(Cl)cnn1CC(=O)NC1C(=O)N2C(C(=O)O)=C(CSc3nnnn3C)CSC12 (stereo unspecified)	E coli growth-1 0.074
O=C1C=C(Nc2ccccc2O)c2ccccc2C1=O	E coli growth-1 0.48
O=C1c2cc(Br)ccc2N(Cc2ccc(Br)cc2)S(=O)(=O)C1c1cc(Cl)c(Cl)cc1[N+](=O)[O-] (stereo unspecified)	E coli growth-2 12 (no result: E coli growth-1, phage Ecoli inh)
CC(C)NC(=O)Nc1ccc2c(c1)C(=O)N(C(C)CO)CC(C)C(CN(C)S(=O)(=O)c1ccc(F)cc1)O2 (stereo unspecified)	none (no result: Tat transport, AddAB inh, E coli growth-2, phage Ecoli inh)
CCC(=O)NC(=S)NNC(=O)c1ccc(OC)cc1	E coli growth-1 0.46
Cc1ccc(NC(=O)Nc2cccc([N+](=O)[O-])c2)cc1F	E coli growth-1 0.48
COc1ccc(NC(=O)Nc2ccc3c(c2)CC(=O)N(C(C)CO)CC(C)C(CN(C)Cc2ccc(C(=O)O)cc2)O3)cc1 (stereo unspecified)	none (no result: Tat transport, AddAB inh, E coli growth-2, phage Ecoli inh)
Oc1c(CN2CCN(c3ccccn3)CC2)cc(Cl)c2cccnc12	E coli growth-1 0.53 (no result: phage Ecoli inh)
COc1ccc(C(=O)NNC(=S)NC(=O)c2ccco2)cc1	E coli growth-1 0.44
CCOC(=O)N/N=C/C(Cl)=C/c1ccccc1	E coli growth-2 13 (no result: E coli growth-1)
Cc1cccc2cc(C#N)c(N3CCOCC3)nc12	none
O=C(C=Cc1ccc2c(c1)S(=O)(=O)N(Cc1ccccc1)C2CC(=O)N1CCOCC1)N1CCOCC1 (stereo unspecified)	none (no result: Tat transport, AddAB inh, E coli growth-2, phage Ecoli inh)
CC[n+]1ccccc1/C=C1\Sc2ccc(C)cc2N1C	none
CCN1C(=O)C(=CN2CCN(C)CC2)SC1=S	none (no result: Tat transport, AddAB inh, E coli growth-2, phage Ecoli inh)
CN(C)CCn1nnnc1SCC1=C(C(=O)O)N2C(=O)C(NC(=O)Cc3csc(N)n3)C2SC1 (stereo unspecified)	E coli growth-1 0.061 (no result: Tat transport, AddAB inh, E coli growth-2, phage Ecoli inh)
COc1cc(OC)c(C=NNC(=O)COc2cccc3cccnc23)c(OC)c1	none (no result: Tat transport, AddAB inh, E coli growth-2, phage Ecoli inh)
Cc1ccc(C=NNC(=O)c2ccc(N(C)S(=O)(=O)c3ccccc3)cc2)cc1	none (no result: Tat transport, AddAB inh, E coli growth-2, phage Ecoli inh)

High-throughput results deposited in PubChem by several laboratories.
